The supplement of paper PMC4466140

B1: unnamed (peptide)
chain: QFDLKMPSKPIHNLK

Target: AgAbp1
Assay: SPOT peptide array binding signal intensity (averaged, normalized) (arbitrary units (background-subtracted, floor 0; scale differs between SH3 domains)); higher = stronger binding of the SH3 domain to the peptide
Summary of the method: (§1)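 GST-fused SH3 domains, from four yeast species, were produced in E. coli BL21(DE3) and captured on glutathione Sepharose. Membranes of cellulose carrying synthetic 15-mer peptides, in which cysteines had been replaced by serines, were exposed to each domain at 10 μg/ml overnight at 4°C in TBS-based blocking buffer. After anti-GST antibody, an HRP anti-mouse secondary and luminol, spots were imaged and quantified using Genespotter. Binding signal is normalized and background-subtracted spot intensity, averaged over replicates, in arbitrary units that differ between domains.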

Row | Binder | SPOT peptide array binding signal intensity
1 | B1 | ≤ 0

Target: AgBbc1
Assay: as above
Summary of the method: as §1

Row | Binder | SPOT peptide array binding signal intensity
2 | B1 | 0.5

Target: AgBem1-D1
Assay: as above
Summary of the method: as §1

Row | Binder | SPOT peptide array binding signal intensity
3 | B1 | 103

Target: AgBzz1-D1
Assay: as above
Summary of the method: as §1

Row | Binder | SPOT peptide array binding signal intensity
4 | B1 | 3.5

Target: AgBzz1-D2
Assay: as above
Summary of the method: as §1

Row | Binder | SPOT peptide array binding signal intensity
5 | B1 | ≤ 0

Target: AgCyk3
Assay: as above
Summary of the method: as §1

Row | Binder | SPOT peptide array binding signal intensity
6 | B1 | ≤ 0

Target: AgFus1
Assay: as above
Summary of the method: as §1

Row | Binder | SPOT peptide array binding signal intensity
7 | B1 | 48.5

Target: AgHof1
Assay: as above
Summary of the method: as §1

Row | Binder | SPOT peptide array binding signal intensity
8 | B1 | ≤ 0

Target: AgHse1
Assay: as above
Summary of the method: as §1

Row | Binder | SPOT peptide array binding signal intensity
9 | B1 | 85.5

Target: AgLsb1
Assay: as above
Summary of the method: as §1

Row | Binder | SPOT peptide array binding signal intensity
10 | B1 | ≤ 0

Target: AgLsb4
Assay: as above
Summary of the method: as §1

Row | Binder | SPOT peptide array binding signal intensity
11 | B1 | 3.5

Target: AgMyo5
Assay: as above
Summary of the method: as §1

Row | Binder | SPOT peptide array binding signal intensity
12 | B1 | ≤ 0

Target: AgNbp2
Assay: as above
Summary of the method: as §1

Row | Binder | SPOT peptide array binding signal intensity
13 | B1 | 63.5

Target: AgRvs167
Assay: as above
Summary of the method: as §1

Row | Binder | SPOT peptide array binding signal intensity
14 | B1 | 0.333

Target: AgSho1
Assay: as above
Summary of the method: as §1

Row | Binder | SPOT peptide array binding signal intensity
15 | B1 | 57

Target: AgSla1-D1-D2
Assay: as above
Summary of the method: as §1

Row | Binder | SPOT peptide array binding signal intensity
16 | B1 | ≤ 0

Target: AgSla1-D3
Assay: as above
Summary of the method: as §1

Row | Binder | SPOT peptide array binding signal intensity
17 | B1 | ≤ 0

Target: CaAbp1-D1
Assay: as above
Summary of the method: as §1

Row | Binder | SPOT peptide array binding signal intensity
18 | B1 | ≤ 0

Target: CaAbp1-D2
Assay: as above
Summary of the method: as §1

Row | Binder | SPOT peptide array binding signal intensity
19 | B1 | ≤ 0

Target: CaBbc1
Assay: as above
Summary of the method: as §1

Row | Binder | SPOT peptide array binding signal intensity
20 | B1 | 9.5

Target: CaBem1-D1
Assay: as above
Summary of the method: as §1

Row | Binder | SPOT peptide array binding signal intensity
21 | B1 | 25

Target: CaBzz1-D1
Assay: as above
Summary of the method: as §1

Row | Binder | SPOT peptide array binding signal intensity
22 | B1 | ≤ 0

Target: CaBzz1-D2
Assay: as above
Summary of the method: as §1

Row | Binder | SPOT peptide array binding signal intensity
23 | B1 | 8

Target: CaCyk3
Assay: as above
Summary of the method: as §1

Row | Binder | SPOT peptide array binding signal intensity
24 | B1 | 1.5

Target: CaFus1
Assay: as above
Summary of the method: as §1

Row | Binder | SPOT peptide array binding signal intensity
25 | B1 | 446

Target: CaHof1
Assay: as above
Summary of the method: as §1

Row | Binder | SPOT peptide array binding signal intensity
26 | B1 | ≤ 0

Target: CaHse1
Assay: as above
Summary of the method: as §1

Row | Binder | SPOT peptide array binding signal intensity
27 | B1 | 49.8

Target: CaLsb1
Assay: as above
Summary of the method: as §1

Row | Binder | SPOT peptide array binding signal intensity
28 | B1 | ≤ 0

Target: CaLsb4
Assay: as above
Summary of the method: as §1

Row | Binder | SPOT peptide array binding signal intensity
29 | B1 | 142

Target: CaMyo5
Assay: as above
Summary of the method: as §1

Row | Binder | SPOT peptide array binding signal intensity
30 | B1 | 8

Target: CaNbp2
Assay: as above
Summary of the method: as §1

Row | Binder | SPOT peptide array binding signal intensity
31 | B1 | 202

Target: CaRvs167
Assay: as above
Summary of the method: as §1

Row | Binder | SPOT peptide array binding signal intensity
32 | B1 | 1.67

Target: CaRvs167-3
Assay: as above
Summary of the method: as §1

Row | Binder | SPOT peptide array binding signal intensity
33 | B1 | ≤ 0

Target: CaSho1
Assay: as above
Summary of the method: as §1

Row | Binder | SPOT peptide array binding signal intensity
34 | B1 | 376

Target: CaSla1-D1-D2
Assay: as above
Summary of the method: as §1

Row | Binder | SPOT peptide array binding signal intensity
35 | B1 | 68

Target: CaSla1-D3
Assay: as above
Summary of the method: as §1

Row | Binder | SPOT peptide array binding signal intensity
36 | B1 | 77

Target: ScAbp1
Assay: as above
Summary of the method: as §1

Row | Binder | SPOT peptide array binding signal intensity
37 | B1 | ≤ 0

Target: ScBbc1
Assay: as above
Summary of the method: as §1

Row | Binder | SPOT peptide array binding signal intensity
38 | B1 | 0.25

Target: ScBem1-D1
Assay: as above
Summary of the method: as §1

Row | Binder | SPOT peptide array binding signal intensity
39 | B1 | ≤ 0

Target: ScBzz1-D1
Assay: as above
Summary of the method: as §1

Row | Binder | SPOT peptide array binding signal intensity
40 | B1 | ≤ 0

Target: ScBzz1-D2
Assay: as above
Summary of the method: as §1

Row | Binder | SPOT peptide array binding signal intensity
41 | B1 | 3.5

Target: ScCyk3
Assay: as above
Summary of the method: as §1

Row | Binder | SPOT peptide array binding signal intensity
42 | B1 | ≤ 0

Target: ScFus1
Assay: as above
Summary of the method: as §1

Row | Binder | SPOT peptide array binding signal intensity
43 | B1 | 70

Target: ScHof1
Assay: as above
Summary of the method: as §1

Row | Binder | SPOT peptide array binding signal intensity
44 | B1 | 0.5

Target: ScHse1
Assay: as above
Summary of the method: as §1

Row | Binder | SPOT peptide array binding signal intensity
45 | B1 | 57

Target: ScLsb1
Assay: as above
Summary of the method: as §1

Row | Binder | SPOT peptide array binding signal intensity
46 | B1 | 9

Target: ScLsb2
Assay: as above
Summary of the method: as §1

Row | Binder | SPOT peptide array binding signal intensity
47 | B1 | 1

Target: ScLsb3
Assay: as above
Summary of the method: as §1

Row | Binder | SPOT peptide array binding signal intensity
48 | B1 | 74

Target: ScLsb4
Assay: as above
Summary of the method: as §1

Row | Binder | SPOT peptide array binding signal intensity
49 | B1 | 21

Target: ScMyo3
Assay: as above
Summary of the method: as §1

Row | Binder | SPOT peptide array binding signal intensity
50 | B1 | ≤ 0

Target: ScMyo5
Assay: as above
Summary of the method: as §1

Row | Binder | SPOT peptide array binding signal intensity
51 | B1 | ≤ 0

Target: ScNbp2
Assay: as above
Summary of the method: as §1

Row | Binder | SPOT peptide array binding signal intensity
52 | B1 | 79.5

Target: ScPex13
Assay: as above
Summary of the method: as §1

Row | Binder | SPOT peptide array binding signal intensity
53 | B1 | 23.8

Target: ScRvs167
Assay: as above
Summary of the method: as §1

Row | Binder | SPOT peptide array binding signal intensity
54 | B1 | 2.83

Target: ScSho1
Assay: as above
Summary of the method: as §1

Row | Binder | SPOT peptide array binding signal intensity
55 | B1 | 198

Target: ScSla1-D1-D2
Assay: as above
Summary of the method: as §1

Row | Binder | SPOT peptide array binding signal intensity
56 | B1 | 59

Target: ScSla1-D3
Assay: as above
Summary of the method: as §1

Row | Binder | SPOT peptide array binding signal intensity
57 | B1 | 150

Target: SpAbp1-D1
Assay: as above
Summary of the method: as §1

Row | Binder | SPOT peptide array binding signal intensity
58 | B1 | 0.5

Target: SpBbc1
Assay: as above
Summary of the method: as §1

Row | Binder | SPOT peptide array binding signal intensity
59 | B1 | 1.5

Target: SpBzz1-D1
Assay: as above
Summary of the method: as §1

Row | Binder | SPOT peptide array binding signal intensity
60 | B1 | 104

Target: SpBzz1-D2
Assay: as above
Summary of the method: as §1

Row | Binder | SPOT peptide array binding signal intensity
61 | B1 | ≤ 0

Target: SpCyk3
Assay: as above
Summary of the method: as §1

Row | Binder | SPOT peptide array binding signal intensity
62 | B1 | ≤ 0

Target: SpHof1
Assay: as above
Summary of the method: as §1

Row | Binder | SPOT peptide array binding signal intensity
63 | B1 | 9

Target: SpHof1-2
Assay: as above
Summary of the method: as §1

Row | Binder | SPOT peptide array binding signal intensity
64 | B1 | 11.8

Target: SpHof1-3
Assay: as above
Summary of the method: as §1

Row | Binder | SPOT peptide array binding signal intensity
65 | B1 | ≤ 0

Target: SpHse1
Assay: as above
Summary of the method: as §1

Row | Binder | SPOT peptide array binding signal intensity
66 | B1 | 136

Target: SpLsb1
Assay: as above
Summary of the method: as §1

Row | Binder | SPOT peptide array binding signal intensity
67 | B1 | ≤ 0

Target: SpLsb4
Assay: as above
Summary of the method: as §1

Row | Binder | SPOT peptide array binding signal intensity
68 | B1 | 318

Target: SpMyo1
Assay: as above
Summary of the method: as §1

Row | Binder | SPOT peptide array binding signal intensity
69 | B1 | ≤ 0

Target: SpNbp2
Assay: as above
Summary of the method: as §1

Row | Binder | SPOT peptide array binding signal intensity
70 | B1 | 74.5

Target: SpPex13
Assay: as above
Summary of the method: as §1

Row | Binder | SPOT peptide array binding signal intensity
71 | B1 | 1

Target: SpRvs167
Assay: as above
Summary of the method: as §1

Row | Binder | SPOT peptide array binding signal intensity
72 | B1 | ≤ 0

Target: SpSla1-D1-D2
Assay: as above
Summary of the method: as §1

Row | Binder | SPOT peptide array binding signal intensity
73 | B1 | 5

Target: SpSla1-D3
Assay: as above
Summary of the method: as §1

Row | Binder | SPOT peptide array binding signal intensity
74 | B1 | 30
